Source: PubChem BioAssay AID1159580 (chemical genetic matrix, 2015)
About 2,000 (36%) of roughly 5,500 compounds were called active. Inconclusive results (about 18%) are left out. Cut-off read from the data, not from the text of the source: active = normalized growth mostly below about 0.91 (no sharp cut-off); inconclusive = no clear call, values can overlap the other calls; inactive = mostly above about 0.92. Some of the results follow.

Experiment: chemical genetic growth profiling, strain panel (AID 1159580);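 note: tested at 20 µM; growth read once vehicle control cultures reached saturation at 30 °C; 1 = growth at the plate median or of vehicle wells; lower values mean less growth of the strain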
Conditions: S. cerevisiae deletion strains, growth OD
[1] = locus YAR019C, strain CDC15, active compounds read low
[2] = locus YBL105C, strain PKC1, active compounds read low
[3] = locus YBR135W, strain CKS1, active compounds read low
[4] = locus YBR136W, strain MEC1, active compounds read low
[5] = locus YBR160W, strain CDC28, active compounds read low
[6] = locus YDL017W, strain CDC7, active compounds read low
[7] = locus YDL028C, strain MPS1, active compounds read low
[8] = locus YDL101C, strain DUN1, active compounds read low
[9] = locus YDL108W, strain KIN28, active compounds read low
[10] = locus YDL132W, strain cdc53, active compounds read low
[11] = locus YDL214C, strain PRR2, active compounds read low
[12] = locus YDR052C, strain DBF4, active compounds read low
[13] = locus YDR054C, strain cdc34, active compounds read low
[14] = locus YDR226W, strain ADK1, active compounds read low
[15] = locus YDR477W, strain SNF1, active compounds read low
[16] = locus YER123W, strain YCK3, active compounds read low
[17] = locus YER133W, strain GLC7, active compounds read low
[18] = locus YFL009W, strain cdc4, active compounds read low
[19] = locus YFL029C, strain CAK1, active compounds read low
[20] = locus YFR003C, strain YPI1, active compounds read low
[21] = locus YFR019W, strain FAB1, active compounds read low
[22] = locus YFR028C, strain CDC14, active compounds read low
[23] = locus YGR040W, strain KSS1, active compounds read low
[24] = locus YGR052W, strain FMP48, active compounds read low
[25] = locus YGR092W, strain DBF2, active compounds read low
[26] = locus YHR030C, strain SLT2, active compounds read low
[27] = locus YHR079C, strain IRE1, active compounds read low
[28] = locus YHR082C, strain KSP1, active compounds read low
[29] = locus YHR205W, strain SCH9, active compounds read low
[30] = locus YIL147C, strain SLN1, active compounds read low
[31] = locus YJL095W, strain BCK1, active compounds read low
[32] = locus YJL128C, strain PBS2, active compounds read low
[33] = locus YJL157C, strain FAR1, active compounds read low
[34] = locus YJR016C, strain ILV3, active compounds read low
[35] = locus YJR066W, strain TOR1 (second series), active compounds read low
[36] = locus YJR066W, strain TOR1, active compounds read low
[37] = locus YKL048C, strain ELM1, active compounds read low
[38] = locus YKL067W, strain YNK1, active compounds read low
[39] = locus YKL101W, strain HSL1, active compounds read low
[40] = locus YKL193C, strain SDS22, active compounds read low
[41] = locus YKL203C, strain TOR2, active compounds read low
[42] = locus YLR113W, strain HOG1, active compounds read low
[43] = locus YLR133W, strain CKI1, active compounds read low
[44] = locus YLR403W, strain SFP1, active compounds read low
[45] = locus YML070W, strain DAK1, active compounds read low
[46] = locus YMR001C, strain CDC5, active compounds read low
[47] = locus YMR205C, strain PFK2 (second series), active compounds read low
[48] = locus YMR277W, strain FCP1, active compounds read low
[49] = locus YNL006W, strain LST8, active compounds read low
[50] = locus YNL020C, strain ARK1, active compounds read low
[51] = locus YNL161W, strain CBK1, active compounds read low
[52] = locus YNL183C, strain NPR1, active compounds read low
[53] = locus YNL207W, strain RIO2, active compounds read low
[54] = locus YNL222W, strain SSU72, active compounds read low
[55] = locus YNL307C, strain MCK1 (second series), active compounds read low
[56] = locus YOL078W, strain AVO1, active compounds read low
[57] = locus YOL136C, strain PFK27, active compounds read low
[58] = locus YOR061W, strain CKA2, active compounds read low
[59] = locus YOR119C, strain RIO1, active compounds read low
[60] = locus YOR231W, strain MKK1, active compounds read low
[61] = locus YOR329C, strain SCD5, active compounds read low
[62] = locus YPL031C, strain PHO85, active compounds read low
[63] = locus YPL153C, strain RAD53, active compounds read low
[64] = locus YPL204W, strain HRR25, active compounds read low
[65] = locus YPL209C, strain IPL1, active compounds read low
[66] = locus YPL256C, strain CLN2, active compounds read low
[67] = locus YPR025C, strain CCL1, active compounds read low
[68] = locus YPR106W, strain ISR1, active compounds read low
[69] = locus YPR111W, strain DBF20, active compounds read low
[70] = strain NNK1, active compounds read low
[71] = strain TSCII, active compounds read low

Measured: normalized growth

O=[N+]([O-])c1ccc2oc(C(O)c3cccc(Cl)c3)cc2c1 (configuration not stated)
inactive: [1] 0.947 | [2] 0.948 | [3] 0.943 | [4] 0.957 | [5] 0.947 | [6] 0.949 | [7] 0.954 | [8] 0.937 | [9] 0.949 | [10] 0.936 | [11] 0.942 | [12] 0.953 | [13] 0.951 | [14] 0.952 | [15] 0.957 | [16] 0.94 | [17] 0.96 | [18] 0.945 | [19] 0.946 | [20] 0.948 | [21] 0.931 | [22] 0.949 | [23] 0.964 | [24] 1.05 | [25] 0.907 | [26] 1.08 | [27] 1.02 | [28] 1.06 | [29] 0.931 | [30] 0.96 | [31] 1.04 | [32] 0.91 | [33] 0.932 | [34] 0.954 | [35] 0.93 | [36] 1.09 | [37] 0.93 | [38] 0.942 | [39] 0.934 | [40] 0.946 | [41] 1.03 | [42] 0.893 | [43] 0.935 | [44] 0.939 | [45] 0.94 | [46] 0.945 | [47] 0.944 | [48] 0.952 | [49] 0.954 | [50] 0.929 | [51] 0.956 | [52] 1.04 | [53] 0.944 | [54] 0.947 | [55] 0.925 | [56] 0.946 | [57] 0.95 | [58] 0.922 | [59] 0.992 | [60] 1.01 | [61] 0.948 | [62] 0.953 | [63] 0.955 | [64] 0.954 | [65] 0.946 | [66] 0.996 | [67] 0.953 | [68] 0.961 | [69] 0.948 | [70] 0.934 | [71] 0.944

O=[N+]([O-])c1ccc2oc(C(O)c3ccc(-c4ccccc4)cc3)cc2c1 (configuration not stated)
inactive: [1] 0.989 | [2] 0.976 | [3] 0.978 | [4] 0.975 | [5] 0.985 | [6] 0.979 | [7] 0.987 | [8] 0.975 | [9] 0.969 | [10] 0.996 | [11] 0.84 | [12] 0.982 | [13] 0.995 | [14] 0.999 | [15] 0.849 | [16] 0.805 | [17] 0.863 | [18] 1 | [19] 0.976 | [20] 0.984 | [21] 0.904 | [22] 0.997 | [23] 0.859 | [24] 0.926 | [25] 0.802 | [27] 0.896 | [28] 0.86 | [29] 0.967 | [30] 0.968 | [31] 0.905 | [32] 1.05 | [33] 0.822 | [34] 0.977 | [35] 0.751 | [36] 0.829 | [37] 0.979 | [38] 0.872 | [39] 0.982 | [40] 0.98 | [41] 0.924 | [42] 0.882 | [43] 0.877 | [44] 0.902 | [45] 0.835 | [46] 0.982 | [47] 0.882 | [48] 0.994 | [49] 0.987 | [50] 0.854 | [51] 0.984 | [52] 0.919 | [53] 0.979 | [54] 0.976 | [55] 0.936 | [56] 0.993 | [57] 0.849 | [58] 0.75 | [59] 0.904 | [60] 0.892 | [61] 0.985 | [62] 0.848 | [63] 0.821 | [64] 0.88 | [65] 0.977 | [66] 0.96 | [67] 0.985 | [68] 1 | [69] 1.03 | [70] 0.997 | [71] 0.987
active: [26] 0.786
